Each sequence was assayed against Nuclear ferritin-H (K562 nuclear extract, crude or heat/proteinase K enriched) (Homo sapiens, UniProt P02794 P02794:2-183) (assay: competition; 20-fold greater competitor concentration than wt needed for 50% inhibition; 1000-fold vs 50-fold excess). Settings: protein: extract; dsDNA, one strand shown.
Procedure: Gel mobility shift assays. Gel retardation assays (i.e., gel shifts) were used to determine DNA binding of the extract proteins to the Rsa I (95 bp) fragment and synthetic oligonucleotides (Berg et al., (1989) Nucleic Acids Res 17, 8833-52; Fried & Crothers (1981) Nucleic Acids Res 9, 6505-25). Each reaction contained 0.5-2 ng of DNA, 1.0-5.0 ug of extract protein, 1.0-5.0 ug of poly dI:poly dC, 100 mM KCl, and binding buffer (Berg et al., (1989) Nucleic Acids Res 17, 8833-52). Unlabeled competitor oligonucleotides ranged from 15- to 2000-fold molar excess and were included in the reaction mixture with the probe before adding protein. Gels used for retardation assays were 4%, 5%, or 6% acrylamide and the running buffer was low ionic strength TAE (Berg et al., (1989) Nucleic Acids Res 17, 8833-52).
Definition of the binding site with competition gel shifts. To further localize the binding of ferritin, the 37 bp oligonucleotide was mutated in different places, replacing six nucleotides at a time with all A's, all C's, or all G's, with complementary nucleotide replacements in the opposing strand (FIG. 4A). A competition gel shift assay was done with the partially purified protein from heated K562 nuclear extract, in which each of the unlabeled mutant oligos as well as the native sequence was competed against the 32-P-labeled native sequence for binding.
In the case of AACTCCTAAGCAAAAAACAGAAGAGCCAAGGACAGGT, the binding signal is reported as 20 fold.
